Hits are enriched below; roughly 5.2% of the tested compounds scored in any of these assays.
Sfp PPTase inh: Sfp phosphopantetheinyl transferase inhibition | Q9F4F7 | Biochemical Sfp PPTase activity, qHTS | 310,000 tested, 3.5% active | Potency, µM, inactives show largest response in the series, negative = inhibition, hits mostly inhibitors;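 note: the enzyme is Sfp with the accession as filed and its product quenches rhodamine fluorescence; potency is the fitted concentration of half-maximal effect; 0% = enzyme reaction without inhibitor and -100% = no enzyme wells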
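Buffer: 50 mM Hepes-Na pH 7.6, 10 mM MgCl2, 0.01% Nonidet P-40, 0.01% BSA. Enzyme 15 nM, pre-exposed to compound 15 min; substrates then added and fluorescence change tracked over 30 min.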
FBPA coupling cs: inhibits coupling enzyme system, counter-screen for aldolase hits. 290,000 tested, 0.67% active. coupling enzyme system counterscreen, AmpLite Red fluorescence. activity change, negative = inhibition, % at 58.2 µM, hits read low; in the data active = activity change below about -30%
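Final compound at 57.5 uM, incubated 10 min at RT with coupling enzyme reagent (glyceraldehyde-3-phosphate), then 20 min with substrate and AmpLite Red detection. Fluorescence read at 525/598 nm; tests interference with the coupling assay, not aldolase inhibition.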
Tau fluor counter: counter-screen for tau fibril formation inhibitors. tau K18 P301L Alexa594 fluorescence, heparin fibrillization. Potency, µM (series often up to 57.7 µM), inactives show at the top dose activity change, negative = decrease. 280,000 tested, 0.93% active. AID 1463; note: potency is the fitted concentration of half-maximal effect; nearly all actives have a fitted effect of over 55% in size
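Human K18 P301L tau (15 uM unlabeled plus 0.24 uM Alexa 594-labeled, final) in 100 mM sodium acetate pH 7 was mixed with compound and 20 uM heparin and incubated 6 hr at 37 C.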
Tau ThT inhib: blocks human tau fibril formation measured by thioflavin T; 270,000 tested, 2.1% active; AID 1460; Potency, µM (top dose mostly 57.4 µM), without a hit: at the top dose activity, negative = inhibition, most hits filed as inhibitors; recombinant tau K18 P301L, heparin-induced fibrillization, ThT fluorescence; P10636; note: potency is the fitted concentration of half-maximal effect; nearly all actives have a fitted effect of over 55% in size
Target sequence (P10636 561-689 P618L limits assumed): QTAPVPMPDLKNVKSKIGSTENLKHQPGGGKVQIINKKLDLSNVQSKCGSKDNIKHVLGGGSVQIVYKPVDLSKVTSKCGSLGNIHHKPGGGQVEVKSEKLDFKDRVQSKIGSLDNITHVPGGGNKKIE
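K18 P301L tau (15 uM + 0.24 uM Alexa 594-tagged), heparin 20 uM, NaOAc pH 7, 6 h 37 C; ThT 30 uM, 1 h RT, ex 450/em 510 nm.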
Tau fibril FP: inhibitors of human tau fibril formation | K18 P301L tau heparin fibrillization, Alexa594 FP, 6 h | 280,000 tested, 0.39% active | AID 1468 | Potency, µM (highest dose often 57.7 µM), inactives show top-dose activity, negative = inhibition, actives largely listed as inhibitors; note: potency is the fitted concentration of half-maximal effect; nearly all actives have a fitted effect of over 55% in size
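Heparin (20 uM) drove fibril formation of recombinant tau K18 P301L, 15 uM unlabeled with 0.24 uM Alexa 594 label, for 6 hr at 37 C in 100 mM sodium acetate pH 7. Fluorescence polarization (555/632 nm) read 1 hr after 30 uM ThT.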
The depositor's hits bear a star; ? = inconclusive; . = no result shown; [ ] = dose if it differs, or a comment. Unless noted, calls come from the whole dose curve; as a rule, active = well fitted curve in the direction sought with a large enough effect; inconclusive = small, poorly fitted or top-dose-only effect, or another doubt; inactive = no such curve, though single readings can be large; an effect the other way counts as inactive or inconclusive. Unless noted, % is set by controls: 0 for no effect and ±100 for the full control effect.

SMILES	Sfp PPTase inh	FBPA coupling cs	Tau fluor counter	Tau ThT inhib	Tau fibril FP
CCN(CC)CCNC(=O)c1c(C)oc2ncnc(N3CCOCC3)c12	.	.	-6%	-4%	-5%
O=C1c2cc(Br)ccc2O[C@@H](c2ccc3c(c2)OCO3)[C@@H]1O	-8%	0	-3%	-13%	-3%
Cc1ccc(/C=N/N=C2/NC(=O)C(CC(=O)Nc3ccccc3)S2)o1 (stereo unspecified)	-18%	-2	-14%	-9%	-10%
CCOC(=O)c1ccc(NC(=O)c2nc[nH]c2C(=O)N[C@@H](Cc2ccccc2)C(=O)OC(C)(C)C)cc1	27%	-4	?	?	?
Cc1sc(N/N=C/c2ccco2)nc1-c1ccccc1	-4%	-3	?	?	8%
CCc1ccccc1NC(=O)CN1C(=O)COc2ccc(S(=O)(=O)Nc3ccccc3)cc21	.	.	-27%	2%	0%
Cc1c(Cl)cccc1NC(=O)c1ccc2c(c1)nnn2C1CCCC1	.	.	-4%	-5%	-5%
N=C1/C(=C\c2ccc(-c3cccc(C(=O)O)c3)o2)C(=O)N=C2SC=C(c3ccccc3)N12	1%	0	-8%	2.5µM*	8%
CCOC(=O)c1cccc(NC(=O)Nc2c(C)n(C)n(-c3ccccc3)c2=O)c1	.	.	-7%	-7%	-5%
Clc1cccc(N2CCN(c3nc4ccccc4c4nc(-c5cccnc5)nn34)CC2)c1	.	.	-17%	-12%	-4%
COC(=O)Cc1[nH]n(-c2nc3ccccc3s2)c(=O)c1C(C)=Nc1ccc(Cl)cc1	79µM*	6	-4%	?	3%
Cc1ccc(N=c2c([N+](=O)[O-])nn(-c3ccc4c(c3)OCCO4)n2O)cc1F	10%	3	?	?	8%
C=CCNC(=S)NNc1nc(N2CCCC2)nc(N2CCCC2)n1	40µM*	2	.	.	.
FC(F)(F)c1ccc(C2[C@H]3CN(Cc4cccnc4)[C@H](c4ccccc4)C34CC2(c2cccnc2)C4)cc1 (stereo partly specified)	35µM*	-1	-1%	1%	2%
CCOC(=O)Cn1cc(/C=C/[N+](=O)[O-])c2ccccc21	-26%	-8	0%	?	3%
Oc1[nH]c2ccccc2c1N=Nc1nc2ccccc2s1	9%	6	?	2µM*	7%
CCOc1ccccc1N(CC(=O)NCCSCc1ccco1)S(=O)(=O)c1ccccc1	-26%	-1	.	.	.
CCN(CC)S(=O)(=O)c1ccc(C(=O)NCCSc2c(-c3ccc(C)cc3)[nH]c3ccccc23)cc1	.	.	3.2µM*[quencher]	-4%	-1%
CSc1ccccc1NC(=O)c1noc2c1CCC2	20µM*	-13	-28%	?	12%
CCOC(=O)C(C)Sc1nnc(Cn2c(=O)sc3ccccc32)n1-c1ccccc1 (stereo unspecified)	79µM*	1	-5%	-4%	-2%
CCN(CCCNC(=O)c1cc2cc3cc(C)ccc3nc2s1)c1cccc(C)c1	.	.	7.9µM*[quencher]	?	10%
Cc1ccc(N2C(S)=C(C#N)C(=O)NC2c2cccs2)cc1 (stereo unspecified)	35µM*	3	10%	16%	2%
CN1C(=O)C2(c3ccccc31)N(c1cccc(C(F)(F)F)c1)C(=O)CS2(=O)=O (stereo unspecified)	.	.	-9%	-1%	-9%
Nc1cc(N2CCCC2)c(Cl)cc1[N+](=O)[O-]	8%	-9	-26%	16µM*	0%
Cc1noc(C)c1C(=O)N1CCC2(CCCN(c3ccncc3)C2)CC1	7%	1	.	.	.
SMILES	Sfp PPTase inh	FBPA coupling cs	Tau fluor counter	Tau ThT inhib	Tau fibril FP
O=C(Cn1nc2ccccc2n1)N/N=C/c1cc(Cl)cc([N+](=O)[O-])c1O	25%	8	?	13µM*	8%
CCNc1ncc2nc(C)c(=O)n(C)c2n1	16%	0	.	.	.
Cc1oc2ccc(O)c(CN3CCN(C)CC3)c2c1C(=O)Nc1ccccc1	.	.	1%	8%	5%
COc1cc(/C=C2\SC(=O)N(c3cccc(Cl)c3)C2=O)cc([N+](=O)[O-])c1O	-8%	13	?	8.9µM*	2%
COc1ccccc1-c1nnc(SCCOc2ccccc2C)o1	.	.	-13%	-16%	4%
CC(=O)c1sc(N/N=C2\CC3CCC2(C)C3(C)C)nc1C (stereo unspecified)	28µM*	3	13%	11%	-4%[2.34 µM]
Cc1cc(C)c(NC(=O)c2sc3nc(C)cc(C)c3c2NC(=O)c2ccccc2)c(C)c1	.	.	-8%	-7%	-7%
COc1cccc(NC(=O)C/C(C)=N/NC(=O)c2ccccc2Cl)c1	-4%	-1	-5%	.	-3%
OC(COCC(F)(F)C(F)(F)C(F)(F)C(F)F)Cn1c2ccc(Cl)cc2c2cc(Cl)ccc21 (stereo unspecified)	35%	-3	?	5%	10µM*
CN1C(=O)c2ccccc2Sc2ccc(NC(=O)COc3ccc(F)cc3)cc21	.	.	?	-8%	?
COc1cc(O)c2c(c1)oc(=O)c1c3cc(O)c(O)cc3oc21	10µM*	-17	.	.	.
CCOC(=O)c1cnc2c(N=Nc3cccc(Cl)c3)c(N)nn2c1N	9%	1	-13%	2.5µM*	-3%
CCOc1ccc(NC(=O)Nc2cc(C(C)C)ccc2C)cc1	14%	4	?	-5%	9%
COc1ccc(Nc2cc(C(=O)NCCCN3CCN(c4ccccc4F)CC3)c3ccccc3n2)c(OC)c1	.	.	7.1µM*[quencher]	?	5%
COc1ccc(NC(=O)CCc2c(C)nc3c(c2C)c(=O)n(C)c(=O)n3C)c(OC)c1	.	.	-13%	-17%	-4%
Cc1cc(C)nc(N(C#N)CN2C(=O)c3ccccc3C2=O)n1	89µM*	-2	23%	23%	0%
OCCNC(=S)Nc1ccc2nsnc2c1	-39%	-47*	-3%	-9%	-8%
O=C(O)c1ccc(S(=O)(=O)c2ccc([N+](=O)[O-])cc2[N+](=O)[O-])cc1	79µM*	-12	.	.	.
CC(C)NC1=C(Cl)C(=O)c2ccccc2C1=O	0%	-42*	-28%	25µM*	?
O=C(/C=C/c1cccc(O)c1)c1ccc(N2CCOCC2)cc1	-3%	-3	?	3.5µM*	-6%
Cc1ccc(S(=O)(=O)/C=C/C#N)cc1	2.8µM*	1	-5%	?	-20%

Screens (PubChem BioAssay)
